The panel holds about 83,000 compounds, 20% with a hit somewhere; the sample as a whole holds those more often.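 48-hour exposure, single concentration, 96-well plates; percent growth endpoint where 0 means no net growth. Active: below 10.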 Unmarked numbers belong to inactive results. Calls of active or inactive are those of the source.
Key:
Assay in all cases: NCI-60 one-dose screen, 48 h (100 = growth as untreated, 0 = no growth, -100 = all killed)
Conditions in all cases: 10 µM unless noted
[1] = test system: HCT-15 colon
[2] = test system: HT29 colon
[3] = test system: SNB-75 CNS
[4] = test system: SNB-19 CNS
[5] = test system: U251 CNS
[6] = test system: PC-3 prostate
[7] = test system: SK-MEL-5 melanoma
[8] = test system: UACC-62 melanoma
[9] = test system: LOX IMVI melanoma
[10] = test system: SK-MEL-28 melanoma

Compound | growth [1] | growth [2] | growth [3] | growth [4] | growth [5] | growth [6] | growth [7] | growth [8] | growth [9] | growth [10]
CC1=CC2(C)/C=C(C)/C=C\CC(O)/C=C3/C=CC(=C4C(=O)OC2(CC1C)C4=O)OC3 (stereo unspecified) | -56.9% (active) | -6.52% (active) | 53.3% | 56.4% | -50.2% (active) | -8.09% (active) | 56.7% | 6.46% (active) | -89.1% (active) | -87.6% (active)
c1ccc(-c2nn(-c3ccccc3)[n+](-c3cccc4ccccc34)n2)cc1 | 103% | 12.1% | 48.4% | 24.9% | 17.7% | 6.61% (active) | -30.2% (active) | -2.14% (active) | 12.7% | 41.2%
CN1CCN(c2c(F)cc(NC3=C(Cl)C(=O)c4ncccc4C3=O)cc2F)CC1 | 63.3% | 104% | 87.8% | 101% | 103% | 88.5% | 100% | 100% | 5.89% (active) | 69.8%
Cn1c(=O)c2[nH]c(CCCc3nc4c([nH]3)c(=O)n(C)c(=O)n4C)nc2n(C)c1=O | 115% | 109% | 105% | 101% | 107% | 94% | 103% | 96.8% | 105% | 131%
O=S(=O)(NCCCNc1nccc(-c2c(-c3ccccc3)nc3occn23)n1)c1ccc(Cl)cc1 | 79.8% | 47.5% | 95.6% | 97.8% | 86.6% | 72.1% | 70.3% | 68.8% | 72.7% | 90%
CCOC(=O)N1CCN(CCCCl)CC1 | 105% | 107% | 102% | 97.6% | 95.6% | 102% | 101% | 93.5% | 99.5% | 106%
COc1ccc(/C=C2\COc3ccc(-c4ccccc4)cc3C2=O)cc1O | 19.6% | 25.8% | 31.9% | 71.8% | 5.71% (active) | 27.8% | 32.3% | 41% | -13.5% (active) | 46.7%
CN1C(=O)N(C)C2NC(N/N=C/c3ccccc3)=NC21 (stereo unspecified) | 103% | 111% | 76.3% | 102% | 101% | 95.6% | 102% | 100% | 96.5% | 102%
Cc1cccc(Oc2ccc(Nc3ncnc4ccc(NC(=O)CN(C)C)cc34)cc2Cl)c1 | -40.9% (active) | 3.23% (active) | 66.4% | 59.9% | 28.1% | 40.7% | 39.9% | 102% | -78.1% (active) | 48.1%
CCN(CC)CCCC(C)Nc1c2c(nc3ccc(OC)cc13)CCCC2 (stereo unspecified) | 100% | 79.4% | 72.8% | 100% | 105% | 98.6% | 105% | 103% | 87.5% | 101%
CS(=O)(=O)OCCN(CCOS(C)(=O)=O)c1ccc(/C=N/Nc2ccc([N+](=O)[O-])cc2[N+](=O)[O-])cc1 | 100% | 85.9% | 77.2% | 82.7% | 76% | 67.3% | 89.2% | 78% | 63.5% | 95.7%
COc1cc2nc(-c3ccc(C#N)cc3)[nH]c(=O)c2cc1OC | 107% | 113% | 109% | 98.9% | 100% | 105% | 96.8% | 87.8% | 90.8% | 102%
O=C(NNc1nc(Cl)nc(N2CCN(C(c3ccccc3)c3ccccc3)CC2)n1)c1ccccc1 | -60.1% (active) | -78.9% (active) | -26.3% (active) | 32.4% | 27.3% | -46.9% (active) | 79.4% | 3.38% (active) | -88.7% (active) | -6.33% (active)
Cc1cc(NC(=O)c2cnc(N3CCN(CCOCCOCCOCCOCCC(=O)N[C@H](C(=O)N4C[C@H](O)C[C@H]4C(=O)N[C@@H](C)c4ccc(-c5scnc5C)cc4)C(C)(C)C)CC3)cn2)c2ncccc2c1 | 60.5% | 5.72% (active) | 6.69% (active) | 27.7% | 4.36% (active) | 1.95% (active) | -41.1% (active) | -57.1% (active) | -85.8% (active) | -75.1% (active)
COc1ccc(C(=O)c2cc3c(N)c(C(=O)Nc4ccc(Br)cc4)sc3nc2C)cc1 | 69.3% | 74.9% | -0.922% (active) | 56.6% | 58.7% | 74.2% | 81.5% | 73.4% | 84.5% | 86.4%
N#CC1=C(N)Oc2c(ccc3ccccc23)C1c1ccc([N+](=O)[O-])cc1 (stereo unspecified) | 41.5% | 90.3% | 44.8% | 87.8% | 89.8% | 65.4% | 86% | 65.6% | 59.1% | 89.3%
CCCC1C(C(=O)OCC)=C(N)Oc2cc(O)ccc21 (stereo unspecified) | 96.7% | 97.8% | 76.9% | 103% | 104% | 77.5% | 96.5% | 94.8% | 90.4% | 114%
CC1(c2ccccc2)NC(=O)N(CC(=O)Nc2cccc(I)c2)C1=O (stereo unspecified) | 92.9% | 95.9% | 66.8% | 84.7% | 88.7% | 67.9% | 31.1% | 74% | 93.8% | 93%
C/C(=C(/c1ccccc1)c1ccc(OCC(O)CN2CCOCC2)cc1)c1ccccc1 (stereo unspecified) | 53.8% | 13.1% | 91.4% | 102% | 81.1% | 71.8% | 87.1% | 97% | 87.9% | 90%
COc1ccc(C(=O)/C=C/c2c(OC)cc(OC)cc2OC)c(OC)c1 | 5.27% (active) | 1.7% (active) | 8.7% (active) | 33.6% | 15.5% | 6.39% (active) | -5.47% (active) | 11.9% | 27.3% | 56.8%
N#CSCC1CC(O)(c2ccccc2)C(c2ccccc2)C(c2ccc(F)cc2)O1 (stereo unspecified) | 42.6% | 0.506% (active) | 62.6% | 76.8% | 32.4% | 15.9% | 57.3% | 41.2% | -1.61% (active) | -15.5% (active)
CC(C)(C)CC(C)(C)Nc1c(-c2ccc(C(F)(F)F)cc2)nc2cnccn12 | 73.8% | 57.4% | 81.1% | 91.8% | 93% | 68.5% | 90% | 72.9% | 97.6% | 93.9%
CC(=O)Nc1ccc(S(=O)(=O)NC2CCCCC2)cc1 | 95.9% | 95.4% | 86.3% | 96.2% | 91% | 94.6% | 98.2% | – | 95.8% | –
COc1ccc(/C=C\c2nc3ccccc3s2)cc1OP(=O)(O)O | 30% | 104% | -2.05% (active) | 28.8% | 32.6% | 43.5% | 21.8% | – | 41.5% | 67.4%
O=C(CN1CCOCC1)Nc1ccc2ncnc(Nc3ccc(Oc4cccc(F)c4)c(Cl)c3)c2c1 | 72.8% | 83.5% | 79.5% | 73.2% | 85.7% | 59.3% | 68.5% | 76.7% | 80.4% | 83%
Clc1ccc(C2CC(c3cccc(Nc4ccncc4)c3)=NN2c2ccc(Cl)cc2)cc1 (stereo unspecified) | -71.6% (active) | -5.47% (active) | 70.7% | 67.8% | -49.7% (active) | 17% | 33.8% | 98% | -97.2% (active) | -92.3% (active)
S=c1[nH]cccc1-c1nnc2n1Nc1nc3ccc(Cl)cc3cc1CS2 | 96.9% | 110% | 91.4% | 96.8% | 105% | 97.7% | 98% | – | 98% | 104%
O=C(CCN1CCCC1)Nc1ccc2c(Nc3ccccc3)c3ccccc3nc2c1 | -3.61% (active) | 4.21% (active) | 10.9% | 18.4% | 0.528% (active) | 19.9% | 40.4% | 30.3% | -55.3% (active) | 62.3%
